Hits are enriched below; roughly 1.5% of the tested compounds scored in any of these assays.
MEX-5 binding = C. elegans MEX-5 TCR-2 RNA binding activity; Q9XUB2; MEX-5/FITC-TCR2 RNA binding, fluorescence polarization; stronger effect = lower value; activity score (negative = inhibition of binding), % at 10 µM; 300,000 compounds, 0.38% hits;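 active means inhibition past about -25% in most replicates, and total fluorescence under double the plate's negative control median, limit read from the data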;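 further: 0% = DMSO and -100% = 5 µM competing unlabeled TCR2 RNA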
Target sequence (Q9XUB2 whole entry, looked up): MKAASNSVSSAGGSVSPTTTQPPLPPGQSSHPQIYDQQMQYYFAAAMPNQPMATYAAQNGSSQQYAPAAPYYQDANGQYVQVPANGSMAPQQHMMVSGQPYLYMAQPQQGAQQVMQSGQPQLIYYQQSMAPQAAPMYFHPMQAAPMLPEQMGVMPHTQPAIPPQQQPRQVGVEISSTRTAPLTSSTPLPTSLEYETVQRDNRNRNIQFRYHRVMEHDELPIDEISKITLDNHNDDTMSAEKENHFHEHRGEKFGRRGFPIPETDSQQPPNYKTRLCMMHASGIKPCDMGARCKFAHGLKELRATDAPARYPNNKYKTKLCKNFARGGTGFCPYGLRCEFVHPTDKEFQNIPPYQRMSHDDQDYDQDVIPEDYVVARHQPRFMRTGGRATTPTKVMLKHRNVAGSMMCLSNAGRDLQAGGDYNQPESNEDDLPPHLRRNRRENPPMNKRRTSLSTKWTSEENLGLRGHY
MCL1 BIM primary = MCL1-BIM-BH3 interaction inhibition (human) | Q07820 | GST-MCL1 / FITC-Bim-BH3 fluorescence polarization | inhibition, % at 10.9 µM | 320,000 compounds, 0.68% hits | AID 2057;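 active means inhibition above the mean inhibition of all tested compounds plus 3 SD, set per campaign, cut at about 40% in these data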;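 further: 0% = DMSO wells and 100% = unlabeled Bim-BH3 peptide control; higher means more loss of mP so more displacement of Bim peptide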
BCLXL inh = Bcl-xL (human) inhibition; Q07817; GST-Bcl-xL / FITC-Bim BH3 peptide fluorescence polarization; inhibition, % at 10.9 µM; 320,000 compounds, 0.7% hits;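 active means inhibition above the mean of all tested compounds plus 3 SD, cutoff set per campaign, cut at about 30% in these data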;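 further: 0% = DMSO wells and 100% = unlabeled Bim-BH3 peptide competitor; inhibitors lower millipolarization by displacing the labeled peptide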
IDE cell activ = IDE (human) activation, cell-based; P14735; HEK cells, FAbeta-B cleavage, fluorescence polarization; 0% vehicle, 100% cell-free pure enzyme wells; 340,000 compounds, 0.073% hits; activation, % at 5.96 µM;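 active means activation above the mean of all tested compounds plus 3 SD, set per screening campaign, cut at about 17% in these data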
GLD-1 RNA inh = GLD-1-TGE RNA interaction inhibition (C. elegans) | inhibition, % at 5.96 µM | purified GLD-1 + fluorescein TGE RNA, fluorescence polarization | 320,000 compounds, 0.44% hits | AID 2280 | Q17339;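 active means percent inhibition above a per-plate cutoff, the plate mean of test compounds plus 3 SD, cut at about 30% in these data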;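 further: 0% = DMSO wells with GLD-1 and probe and 100% = wells lacking GLD-1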
IDE inh = inhibitors of human insulin-degrading enzyme in cells. P14735. HEK cells, FAbetaB cleavage, fluorescence polarization. inhibition, % at 5.59 µM. 320,000 compounds, 0.41% hits;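 active means percent inhibition above the average of all tested compounds plus 3 SD, set per screening campaign, cut at about 16% in these data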;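 further: IDE supplied by intact live HEK cells; FP after avidin binding of uncleaved biotin substrate so inhibition keeps polarization high; 0% = DMSO wells and 100% = 60 µM reference IDE inhibitor Ii1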
BCLXL inh confirm = counter-screen for MCL1 inhibitors: confirmation of human Bcl-xL inhibitors. shares compounds with MCL1 BIM primary. GST-Bcl-xL / FITC-Bim BH3 peptide FP binding. inhibition, % at 10.9 µM. 1,700 compounds, 54% hits;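 active means inhibition above a cutoff equal to the mean inhibition of all tested compounds plus 3 SD, cut at about 30% in these data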;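 further: 0% = DMSO wells and 100% = unlabeled Bim BH3 control peptide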
MCL1 BIM confirm = confirmation of human MCL1 and BIM-BH3 interaction inhibitors | 1,700 compounds, 61% hits | GST-MCL1 / FITC-Bim-BH3 fluorescence polarization | inhibition, % at 10.9 µM | shares compounds with MCL1 BIM primary;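 active means inhibition above the average of all tested compounds plus 3 SD, cut at about 40% in these data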;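 further: 0% = DMSO wells and 100% = unlabeled Bim-BH3 control peptide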
* = called active by the depositor.

What do the screens show for `CC(=O)Nc1ccc(NC(=O)C2CCN(C(=O)c3cccs3)CC2)cc1`?
MEX-5 binding: 0; MCL1 BIM primary: -18; BCLXL inh: -16; IDE cell activ: -2; GLD-1 RNA inh: 1; IDE inh: 0

Results for COC(CNS(=O)(=O)c1cc2c3c(c1)CCN3C(=O)CC2)OC ?
MEX-5 binding: 3; MCL1 BIM primary: -7; BCLXL inh: 4; IDE cell activ: 6; GLD-1 RNA inh: 4; IDE inh: 2

What do the screens show for `CC(C)CNC(=O)NC(=O)COc1ncnc2sccc12`?
MEX-5 binding: -2; MCL1 BIM primary: 54*; BCLXL inh: 14; IDE cell activ: 0; GLD-1 RNA inh: 7; IDE inh: 2; BCLXL inh confirm: 9; MCL1 BIM confirm: 14

Results for CC1=CC(=Nc2c(C)n(C)n(-c3ccccc3)c2=O)C=CC1=O ?
MEX-5 binding: -5; MCL1 BIM primary: 126*; BCLXL inh: 125*; GLD-1 RNA inh: 76*; IDE inh: -6; BCLXL inh confirm: 28; MCL1 BIM confirm: 25

How did O=c1oc2c(O)c(O)cc3c(=O)oc4c(O)c(O)cc1c4c23 do in these assays?
MCL1 BIM primary: 97*; BCLXL inh: 74*; IDE cell activ: 6; GLD-1 RNA inh: 8; IDE inh: -6; BCLXL inh confirm: 79*; MCL1 BIM confirm: 98*

What do the screens show for `CCc1cc(C(=O)Cc2cnn(-c3ccccc3)c2)c(O)cc1O`?
MEX-5 binding: 0; MCL1 BIM primary: 4; BCLXL inh: 3; IDE cell activ: 1; GLD-1 RNA inh: -4; IDE inh: -4

How did COc1ccc(S(=O)(=O)CC(=O)c2cc3cc(Br)ccc3oc2=O)cc1 do in these assays?
MEX-5 binding: 1; MCL1 BIM primary: 9; BCLXL inh: 7; IDE cell activ: -2; GLD-1 RNA inh: 3; IDE inh: 2

How did O=C(NC1CCCC1)C(c1ccccn1)N(Cc1ccccc1F)C(=O)c1csnn1 (stereo not given) do in these assays?
MEX-5 binding: 1; MCL1 BIM primary: 7; BCLXL inh: 4; IDE cell activ: -3; GLD-1 RNA inh: -2; IDE inh: 0

What do the screens show for `Cn1cnnc1SCC(=O)Nc1ccc2ccccc2c1`?
MCL1 BIM primary: -6; BCLXL inh: 0; IDE cell activ: 3; GLD-1 RNA inh: 7; IDE inh: 4

How did O=C(CCSCc1cccc(F)c1)NCCc1ccccc1 do in these assays?
MEX-5 binding: 0; MCL1 BIM primary: 3; BCLXL inh: -4; IDE cell activ: 1; GLD-1 RNA inh: -6; IDE inh: 1

Results for COc1ncnc2c1NC1=C(S2)C(=NCCC(=O)O)CC(C)(C)C1 ?
MEX-5 binding: -52*; MCL1 BIM primary: 162*; BCLXL inh: 144*; IDE cell activ: 2; GLD-1 RNA inh: 103*; IDE inh: 5; BCLXL inh confirm: 171*; MCL1 BIM confirm: 198*

How did O=C(CSc1nnc(-c2ccco2)c(-c2ccco2)n1)Nc1ccccc1 do in these assays?
MEX-5 binding: -2; MCL1 BIM primary: 60*; BCLXL inh: 25; IDE cell activ: 3; GLD-1 RNA inh: 6; IDE inh: 1; BCLXL inh confirm: 34*; MCL1 BIM confirm: 83*

How did Cc1ccc(CNC(=O)CC(C)S(=O)(=O)c2ccc3c(c2)NC(=O)CO3)cc1 (stereo not given) do in these assays?
MEX-5 binding: 4; MCL1 BIM primary: -5; BCLXL inh: 0; IDE cell activ: 3; GLD-1 RNA inh: 0; IDE inh: -5

Results for O=C(C(Sc1ccccc1)c1ccccc1)N1CCOCC1 (stereo not given) ?
MEX-5 binding: 0; MCL1 BIM primary: -2; BCLXL inh: 0; IDE cell activ: 4; GLD-1 RNA inh: -1; IDE inh: 1

Results for O=C(O)c1cc(O)c2c(c1)C(=O)c1cc(O)cc(O)c1C2=O ?
MEX-5 binding: -16; MCL1 BIM primary: 41*; BCLXL inh: 23; IDE cell activ: 4; GLD-1 RNA inh: 6; IDE inh: 1; BCLXL inh confirm: 21; MCL1 BIM confirm: 34

What do the screens show for `COc1ccc(C(=O)OCC(=O)Nc2ncc([N+](=O)[O-])s2)cc1OC`?
MCL1 BIM primary: 74*; BCLXL inh: 23; IDE cell activ: -4; GLD-1 RNA inh: -2; IDE inh: 3; BCLXL inh confirm: 28; MCL1 BIM confirm: 58*

Results for COc1ccc(NC(=O)CSc2nnc(-c3ccco3)c(-c3ccco3)n2)cc1OC ?
MEX-5 binding: 1; MCL1 BIM primary: 8; BCLXL inh: 11; IDE cell activ: 3; GLD-1 RNA inh: -1; IDE inh: -2

Results for COc1cccc(N2CCN(C(=O)c3ccc(Cl)c(NC4=NC5CS(=O)(=O)CC5S4)c3)CC2)c1 (stereo not given) ?
MEX-5 binding: 2; MCL1 BIM primary: 5; BCLXL inh: 2; IDE cell activ: -1; GLD-1 RNA inh: 3; IDE inh: -2

Results for COCCCN(C(=O)C1CCC1)c1c(N)n(Cc2ccccc2)c(=O)[nH]c1=O ?
MCL1 BIM primary: -1; BCLXL inh: 0; IDE cell activ: 5; GLD-1 RNA inh: 4; IDE inh: 0

How did On1ccccc1=S do in these assays?
MCL1 BIM primary: 68*; BCLXL inh: 1; IDE cell activ: -40; GLD-1 RNA inh: 0; IDE inh: 9; BCLXL inh confirm: 2; MCL1 BIM confirm: 2

How did O=C1CCCC(O)=C1N=Nc1cccc(C(=O)O)c1 do in these assays?
MEX-5 binding: -8; MCL1 BIM primary: 40*; BCLXL inh: 15; IDE cell activ: 5; GLD-1 RNA inh: -7; IDE inh: 2; BCLXL inh confirm: 11; MCL1 BIM confirm: 35

How did O=C(N/N=C/c1ccc(-c2ccc(S(=O)(=O)Nc3ncccn3)cc2)o1)c1cc2ccccc2cc1O do in these assays?
MEX-5 binding: 0; MCL1 BIM primary: 64*; BCLXL inh: 14; IDE cell activ: 5; GLD-1 RNA inh: 6; IDE inh: -1; BCLXL inh confirm: 16; MCL1 BIM confirm: 57*

What do the screens show for `CCC(C)[C@H](NC(=O)C1CC(=O)N(c2ccc3c(c2)OCO3)C1)C(=O)NC1CCCCC1` (stereo not given in full)?
MEX-5 binding: -21; MCL1 BIM primary: 60*; BCLXL inh: 54*; IDE cell activ: 0; GLD-1 RNA inh: 38*; IDE inh: 0; BCLXL inh confirm: 60*; MCL1 BIM confirm: 78*

Results for O=C(NCC(=O)N1CCN(S(=O)(=O)c2ccc3c(c2)OCCO3)CC1)c1ccccc1Cl ?
MCL1 BIM primary: 9; BCLXL inh: 6; IDE cell activ: 1; GLD-1 RNA inh: 6; IDE inh: -2
